# Experimental data as given in PubChem BioAssay (NCI).
# This is part of a sample that, as a whole, favours compounds with a hit. Of some 83,000 tested, about 20% had one in any assay.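 For each line, cells grew in 96-well plates with the test compound present at a single concentration for 48 hours.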 A number with no mark means an inactive call. Activity calls are given as the source filed them. How the source made its calls: active means growth percent below 10; inactive means the rest.
# Tests used:
# Experiment in all cases: NCI-60 one-dose screen, 48 h (100 = growth as untreated, 0 = no growth, -100 = all killed)
# Settings in all cases: 10 µM
# RPMI-8226 leukemia = system: RPMI-8226 leukemia
# OVCAR-8 ovarian = system: OVCAR-8 ovarian
# OVCAR-5 ovarian = system: OVCAR-5 ovarian
# OVCAR-4 ovarian = system: OVCAR-4 ovarian
# SK-OV-3 ovarian = system: SK-OV-3 ovarian
# IGROV1 ovarian = system: IGROV1 ovarian
# OVCAR-3 ovarian = system: OVCAR-3 ovarian
# HS 578T breast = system: HS 578T breast
# NCI/ADR-RES ovarian = system: NCI/ADR-RES ovarian
# T-47D breast = system: T-47D breast
# BT-549 breast = system: BT-549 breast
# MDA-MB-435 melanoma = system: MDA-MB-435 melanoma
# SW-620 colon = system: SW-620 colon
# MCF7 breast = system: MCF7 breast
# HCT-116 colon = system: HCT-116 colon
# HCC-2998 colon = system: HCC-2998 colon
# KM12 colon = system: KM12 colon
# MDA-MB-468 breast = system: MDA-MB-468 breast
Structure (SMILES),growth (RPMI-8226 leukemia),growth (OVCAR-8 ovarian),growth (OVCAR-5 ovarian),growth (OVCAR-4 ovarian),growth (SK-OV-3 ovarian),growth (IGROV1 ovarian),growth (OVCAR-3 ovarian),growth (HS 578T breast),growth (NCI/ADR-RES ovarian),growth (T-47D breast),growth (BT-549 breast),growth (MDA-MB-435 melanoma),growth (SW-620 colon),growth (MCF7 breast),growth (HCT-116 colon),growth (HCC-2998 colon),growth (KM12 colon),growth (MDA-MB-468 breast)
CCOC(=O)C1NN(c2ccc(S(N)(=O)=O)cc2)c2nc3nc(-c4cccs4)cc(-c4cccs4)c3c(=O)n21 (stereo unspecified),77.9%,86.7%,100%,70.2%,93.6%,104%,89.9%,8.11% (active),88.6%,85.4%,50.1%,106%,93.1%,74.2%,81.2%,107%,69.7%,99.5%
CN1CCN(c2ccc(Nc3nc(NCCNC(=O)c4ccc(C(F)(F)F)cc4)c4sccc4n3)cc2)CC1,-40.1% (active),21%,42.3%,-33.2% (active),77%,65%,27.8%,-8.08% (active),38.5%,-6.48% (active),-13.9% (active),-95.2% (active),4.68% (active),-44.4% (active),15.2%,-22.5% (active),31.4%,5.65% (active)
O=C(Nc1cccc(-c2cn(-c3ccc4oc(=O)ccc4c3)nn2)c1)Nc1cc(C(F)(F)F)cc(C(F)(F)F)c1,6.66% (active),34.6%,66.4%,7.53% (active),36.5%,29.9%,16.2%,27.7%,50.4%,-0.405% (active),3.59% (active),49%,56.6%,17%,29.1%,33.1%,33.2%,-23.3% (active)
COc1ccc2[nH]c(O)c(N=NC(=O)COc3ccc(NC(=O)Nc4ccc(Cl)cc4)cc3)c2c1,32.1%,-28.6% (active),48%,-21.6% (active),49.6%,68.8%,-30.6% (active),22.8%,102%,83.8%,76%,-52% (active),4.49% (active),1.75% (active),-33.8% (active),-14.3% (active),4.25% (active),-52.3% (active)
CCCCOc1ccc(Nc2nc3ccccc3nc2Nc2ccc(OCCCC)cc2)cc1,57.8%,92.3%,128%,93.6%,106%,108%,68.9%,103%,94.3%,79%,104%,88.4%,96.3%,75.3%,49%,106%,86.8%,73.8%
Cc1ccc(-c2nc3ccc(C(=O)N=Nc4c(O)[nH]c5ccc(Cl)cc45)cc3[nH]2)cc1,32.6%,-33.9% (active),18.2%,-63.6% (active),30.7%,18.1%,-47.2% (active),-0.441% (active),54.1%,-4.44% (active),-1.74% (active),-61.5% (active),-34% (active),-26.9% (active),0.963% (active),-66.8% (active),4.98% (active),-75% (active)
CC(C)CCSc1nc(NC2CC2)c(C#N)c(-c2ccc(C(C)C)cc2)n1,101%,110%,111%,112%,96.5%,113%,117%,108%,108%,100%,100%,112%,114%,97.9%,108%,115%,107%,106%
O=c1[nH][nH]c(Nc2ccccc2)c1N=Nc1ccc(F)cc1,112%,101%,112%,80.5%,94.5%,80.3%,103%,65.2%,100%,36.4%,65.3%,99.4%,109%,13.9%,87%,92.6%,55.3%,27.8%
COC(=O)C(Cc1ccc(O)c(O)c1)NC(=O)C(CSC/C=C(\C)CCCC(C)CCCC(C)CCCC(C)C)NC(C)=O (stereo unspecified),-5.06% (active),10.8%,28%,19.7%,41.7%,17.4%,34.8%,25.5%,73.8%,-0.796% (active),23.3%,30%,19.8%,24.4%,21.2%,19.3%,16.4%,6.4% (active)
CC(=O)Oc1ccccc1C(=O)Oc1ccc(C(=O)/C=C/c2ccncc2)cc1,13.6%,30.8%,62.7%,59.9%,96.7%,22.3%,19.5%,32.8%,63.5%,54.9%,31%,23.2%,6.33% (active),0.657% (active),-28.5% (active),-14% (active),22%,-59.3% (active)
Cc1cc2c(c(O)c1Br)-c1ncoc1C(=O)[C@]1(C)CC[C@H](C(C)C)[C@H]21,4.28% (active),32.6%,73.2%,52.4%,57%,52.2%,18.2%,54.7%,27.8%,20.6%,-24.6% (active),5.72% (active),22.8%,10.1%,31.1%,38.2%,20%,20.3%
Cc1ccc(C(C)C)cc1NC(=O)c1ccccc1O,3.01% (active),59.1%,96.2%,24.6%,44.5%,54.3%,29.9%,43%,29.1%,22%,-2.14% (active),44.7%,62.8%,40.2%,34.6%,47.5%,48.5%,40%
COc1cccc(-c2ccc(/C=N/NC(=O)c3[nH]c4ccc(Br)cc4c3-c3ccccc3)o2)c1,1.18% (active),-16% (active),12.3%,37.3%,34.2%,32.6%,8.31% (active),-1.37% (active),-35% (active),54.7%,25.8%,-30.7% (active),24.6%,4.65% (active),-7.28% (active),11.8%,10.8%,-2.92% (active)
O=C(CS(=O)(=O)c1oc(-c2ccc(Cl)cc2)nc1S(=O)(=O)c1ccccc1)N1CCCC1,-13.8% (active),-31.8% (active),-51.4% (active),-90.1% (active),97.9%,74.4%,-90.1% (active),60.2%,9.98% (active),-66.9% (active),-3.43% (active),-41.8% (active),-70.1% (active),-70.1% (active),0.106% (active),21.8%,61.7%,-90.5% (active)
C=C(C)[C@@H]1CC[C@]2(COP(=O)(OCC)OCC)CC[C@]3(C)[C@H](CC[C@@H]4[C@@](C)(CCCN)[C@H](C(=C)C)CC[C@]43C)[C@@H]12,-34.4% (active),26%,43.2%,23.2%,46.2%,40.4%,24.2%,31.3%,18.9%,19%,-8.75% (active),14.3%,12.4%,6.11% (active),-31.4% (active),10.7%,16.8%,5.69% (active)
Cc1ccc(CSc2nc(-c3ccc(F)cc3)c(C#N)c(=O)[nH]2)cc1,91.5%,97.8%,99%,96.5%,105%,113%,102%,105%,95.9%,86.5%,84.2%,106%,102%,89.2%,98.5%,115%,97%,126%
Cc1ccc(-c2nc3ccc(C(=O)N=Nc4c(O)[nH]c5ccc(Br)cc45)cc3[nH]2)cc1,49.6%,39.9%,62.8%,45.7%,96.1%,87.4%,49.4%,94.1%,99.7%,84.7%,138%,57.9%,7.03% (active),21.7%,26.3%,20.5%,32.6%,62.5%
